This is a sample that favours compounds with a hit; in the whole collection about 4.7% have one here.
TRHR enhancer-1: qHTS for Small Molecule Agonists and Allosteric Enhancers of Human TRH Receptor: Primary Screen for Enhancers | enhancement, % at 2 µM | Thyrotropin-releasing hormone receptor (Homo sapiens), P34981 | TRHR cells, fluo-8 calcium fluorescence, EC20 TRH enhancement | 360,000 compounds, 0.66% hits; in the data active = enhancement above about 30%; also: 0% is about no effect
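TRHR-expressing cells loaded with fluo-8 calcium dye were read kinetically (ex 480/em 530) during compound addition, then stimulated with an EC20 of TRH (10 nM final). Enhancement of the Gq-mediated intracellular calcium response was scored.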
TRHR agonist-1: qHTS for Small Molecule Agonists and Allosteric Enhancers of Human TRH Receptor: Primary Screen for Agonists. Thyrotropin-releasing hormone receptor (Homo sapiens), P34981. TRHR cells, calcium flux fluo-8, FDSS agonist mode. 360,000 compounds, 0.18% hits. activation, % at 2 µM; also: 0% is about no effect
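Fluo-8-loaded TRHR cells; 10 s baseline, compound added, kinetic Ca2+ fluorescence read 1/s, agonist mode.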
D1 antag: Antagonist of Human D 1 Dopamine Receptor: qHTS; D(1A) dopamine receptor (Homo sapiens), P21728; HEK293 TREx D1 cells, calcium flux, dopamine EC80; stronger effect = lower value; activity change, negative = inhibition, % at 10 µM; 360,000 compounds, 3.2% hits; in the data active = activity change below about -30%; also: % is scaled to controls: 0 for no effect and ±100 for the full control effect
Target sequence (P21728 whole entry, looked up): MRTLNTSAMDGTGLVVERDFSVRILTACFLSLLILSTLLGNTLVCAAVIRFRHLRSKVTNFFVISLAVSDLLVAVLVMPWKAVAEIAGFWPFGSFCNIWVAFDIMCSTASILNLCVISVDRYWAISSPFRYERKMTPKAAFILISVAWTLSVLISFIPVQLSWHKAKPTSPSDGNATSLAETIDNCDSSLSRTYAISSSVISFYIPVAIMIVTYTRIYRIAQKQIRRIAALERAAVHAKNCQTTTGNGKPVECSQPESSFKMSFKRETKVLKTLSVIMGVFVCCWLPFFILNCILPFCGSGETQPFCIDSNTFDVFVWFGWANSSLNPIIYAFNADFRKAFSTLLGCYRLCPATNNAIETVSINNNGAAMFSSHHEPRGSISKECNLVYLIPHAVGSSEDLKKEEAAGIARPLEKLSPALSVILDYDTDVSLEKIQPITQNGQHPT
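Allosteric or orthosteric antagonism assessed as attenuation of the calcium response to EC80 dopamine, added 180 s after compound, in induced HEK293 Trex D1 cells loaded with no-wash calcium dye.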
D1 agonist: Allosteric Agonists of the Human D1 Dopamine Receptor: qHTS | HEK293 T-REx D1 cells, calcium flux, agonist mode | 360,000 compounds, 1% hits | AID 504660, 2011 | activation, % at 2 µM; also: 0% is about no effect
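Agonism was scored from calcium flux recorded over 180 s (1 read/s) after pintool compound addition, following a 10-cycle baseline. Cells were inducible force-coupled HEK293 TREx D1, plated overnight at 30 C and loaded with no-wash calcium dye.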
D1 potentiator: Potentiators of Human D1 Dopamine Receptor: qHTS | D(1A) dopamine receptor (Homo sapiens), P21728 | HEK293 TREx D1 cells, calcium flux, dopamine EC20 potentiation | potentiation, % at 10 µM | 360,000 compounds, 0.036% hits | AID 504651, 2011; in the data active = potentiation above about 30%; also: 0% is about no effect
TRHR enhancer-2: qHTS for Small Molecule Agonists and Allosteric Enhancers of Human TRH Receptor: Confirmation Screen for Enhancers. shares compounds with TRHR enhancer-1. TRH receptor cell assay, enhancer confirmation qHTS. activity change, negative = inhibition, % at 46.1 µM. 970 tested, under 10 active. AID 493076, 2011; active = well fitted curve in the direction sought with a large enough effect; inconclusive = small, poorly fitted or top-dose-only effect, or another doubt; inactive = no such curve, though single readings can be large; an effect the other way counts as inactive or inconclusive;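 also: compound effect scored on response to added TRH at EC20 of 10 nM; 0% is about no effect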
TRHR agonist-2: qHTS for Small Molecule Agonists and Allosteric Enhancers of Human TRH Receptor: Confirmation Screen for Agonists. shares compounds with TRHR enhancer-1. TRHR-expressing cells, agonist activation read-out. Potency, µM (highest dose often 46.1 µM), for inactives: top-dose activation, actives largely listed as activators. 970 compounds, 8% hits; active = well fitted curve in the direction sought with a large enough effect; inconclusive = small, poorly fitted or top-dose-only effect, or another doubt; inactive = no such curve, though single readings can be large; an effect the other way counts as inactive or inconclusive; also: potency is read from the fitted curve at half-maximal effect; 0% is about no effect; nearly all actives have a fitted effect of over 75% in size
* hit, by the source's call; ? = inconclusive; . = no result given. Rule as the data show it, unless noted: active = activation above about 30%; inactive = the rest.

SMILES	TRHR enhancer-1	TRHR agonist-1	D1 antag	D1 agonist	D1 potentiator	TRHR enhancer-2	TRHR agonist-2
CCN(CC)c1ccc2cc(NC(=O)CCC(=O)O)c(=O)oc2c1	5	26	6	56*	-4	10	21µM*
CC(C)n1cnnc1SCC(=O)NNC(=O)COc1ccc(Cl)cc1	-2	1	10	1	-1	.	.
O=C(COc1ccc2c(c1)OCO2)Nc1ccccc1F	2	0	.	0	-2	.	.
CCOc1ccc(-n2cc(-c3ccccc3)c3c(NC4CCCC4)ncnc32)cc1	1	0	9	-2	2	.	.
COc1ccccc1CNC(=O)COC(=O)Cc1cccs1	43*	-1	8	2	0	-6	1%
CCOc1cc(/C=C/C(=O)Nc2ccc(C(=O)NCCN(CC)CC)cc2)ccc1OCC(C)C	42*	0	-41*	5	-11	2	1%
Cc1cccc(NC(=O)COc2ccc(Br)cc2/C=N/O)c1	43*	-1	3	9	-6	-7	2%
O=C(/C=C/c1cccc([N+](=O)[O-])c1)Nc1ccc(NC(=O)c2cccs2)cc1	-22	2	-78*	-1	-24	.	.
Cc1ccc(NC(=O)c2cc(S(=O)(=O)N3CCC(C)CC3)cn2C)cc1Cl	5	0	4	3	-1	.	.
Oc1[nH]c2ccccc2c1N=Nc1ccc(F)cc1	7	6	-9	29	-6	.	.
O=C(CCN1C(=O)C2CCCCC2C1=O)N1CCN(S(=O)(=O)c2ccccc2)CC1 (configuration not stated)	41*	0	-14	1	-4	4	-1%
O=S(=O)(Nc1cnc2ccccc2c1)N1CCCCCC1	48*	1	13	4	-6	2	4%
Cc1cc(SC(C)C(=O)NCC(=O)Nc2ccc(F)c(F)c2F)nc2ccccc12 (configuration not stated)	43*	0	4	1	2	?	2%
CCc1ccc(OCC(=O)NNC(=O)CNC(=O)c2ccc(Br)o2)cc1	0	0	-2	2	-2	.	.
COc1ccccc1N1C(C)=CC(=C(C#N)c2nc3ccccc3s2)C=C1C	-6	46*	-24	191*	11	?	18µM*
O=C(Nc1ccccc1Cl)[C@H](CSCc1ccccc1)N1Cc2ccccc2C1=O	-8	1	-17	12	-5	.	.
CCn1c(C)c(C)c2cc(C(=O)NC3CCCCCC3)ccc21	45*	0	-2	1	0	?	2%
CC(=O)c1cccc(NC(=O)c2cc(-c3ccncc3)nc3ccccc23)c1	1	1	18	0	3	.	.
O=C(Nc1ccc(F)cc1F)N1CCCN(c2ccc(C(F)(F)F)cn2)CC1	-3	0	-13	10	-2	.	.
CC(CCc1ccccc1)NC(=O)Cn1cccc1C(=O)c1ccccc1 (configuration not stated)	46*	-1	18	1	-4	?	3%
Cc1ccc(Cl)cc1NC(=O)C(C)n1nc(-c2ccccc2)ccc1=O (configuration not stated)	-3	0	17	2	4	.	.
Cc1ccn(-c2n[nH]c(C)c2[N+](=O)[O-])n1	3	0	4	8	20	.	.
Clc1ccc(N/N=C/c2cccnc2)cc1	6	0	21	0	-1	.	.
Cc1cccc2[nH]c3c(N4CCC5(CC4)OCCO5)ncnc3c12	5	-1	-17	6	-10	.	.
COc1nc(-c2ccccc2)ccc1-c1noc(-c2cccnc2)n1	46*	-2	5	17	-1	13	7%
SMILES	TRHR enhancer-1	TRHR agonist-1	D1 antag	D1 agonist	D1 potentiator	TRHR enhancer-2	TRHR agonist-2
Cc1c(C)c2ccc(OCC(=O)NCCCn3ccnc3)cc2oc1=O	43*	0	-12	2	-8	1	0%
Cc1cccc(N2CCN(C(=O)c3ccc4c(c3)N(Cc3cccc(Cl)c3)C(=O)c3ccccc3S4=O)CC2C)c1 (configuration not stated)	19	0	0	3	0	.	.
Cc1ccc2cc(C#N)c(N3CCCN(C(=O)c4cnccn4)CC3)nc2c1	11	0	-10	0	0	.	.
O=C(CNC(=O)c1ccco1)Nc1ccc(OC(F)F)cc1	50*	0	6	3	-6	-4	-1%
COc1cc(/C=C2\SC(=S)N(Nc3ccccc3)C2=O)ccc1O	-6	35*	-3	122*	-4	2	16µM*
Cc1ccc(N(C)C(=O)c2cc(S(=O)(=O)N3CCc4ccccc43)cn2C)cc1	-7	-1	-29	2	-17	.	.
Cc1cccc(-c2nc(SCc3cc(=O)c4c(C)cc(C)cc4[nH]3)n[nH]2)c1	-5	0	3	-1	1	.	.
COC(=O)c1ccccc1NC(=O)CCCn1nc([N+](=O)[O-])c(Br)c1C	0	28	-22	5	-1	-7	2%
NC(=O)[C@@H]1CCCN1C(=O)[C@@H](Cc1cnc[nH]1)NC(=O)[C@@H]1CCC(=O)N1	-12	85*	4	13	0	-25	0.015µM*
COc1ccc(Cn2nnnc2C(c2ccccc2)N2CCN(C3CCCC3)CC2)cc1 (configuration not stated)	48*	0	-6	30	-3	-2	8%
Cc1ccc(C)c(NC(=O)C(CC(C)C)N2Cc3ccccc3C2=O)c1 (configuration not stated)	-4	-1	-2	11	1	.	.
CCCCN(C)CCCNC(=O)C1CCN(S(=O)(=O)CCC)CC1	2	0	13	-1	1	.	.
C=CCNC(=O)CN1C(=O)NC(C)(c2ccc(OC)cc2)C1=O (configuration not stated)	2	0	-5	0	-2	.	.
O=S(=O)(c1ccc(Cl)cc1)N1CCN(C2CCN(Cc3ccccc3)CC2)CC1	15	0	6	2	-1	.	.
CC1(C)CN=C(N(Cc2ccccc2)C(=O)Nc2ccccc2)S1	42*	3	2	11	-3	4	?
CCCCN(CCCC)C(=S)N/N=C/c1c(C)[nH]n(-c2ccccc2)c1=O	6	-1	-11	1	-6	.	.

Screening data (PubChem BioAssay)
